# Data taken from PubChem BioAssay (NCI).
# The panel holds about 83,000 compounds, 20% with a hit somewhere; the sample as a whole holds those more often.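 Treatment: one concentration, 48 hours, 96-well format. Scoring: percent growth, with anything below 10 considered active.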 Values without a mark were called inactive. Active and inactive are the calls of the source.
# Tested on: HCT-116 colon
# Assay: NCI-60 one-dose screen, 48 h (100 = growth as untreated, 0 = no growth, -100 = all killed)
# Conditions: 10 µM
# Procedure: Growth inhibition of the HCT-116 human tumor cell line is measured as a screen for anti-cancer activity. Cells are grown in 96 well plates and exposed to the test compound for 48 hours. Compounds are tested at a single concentration, which is 10^-5 M for most compounds. The reported endpoint is percent growth (GI% or GIPRCNT), where numbers from 0 - 100% represent growth inhibition, and numbers from -100% - 0 represent cell death. For example, a value of 40 represents 60% growth inhibition. A value of 0 means no net growth occurred over the course of the experiment. A value of -40 indicates 40% of cells at the beginning of the experiment died by the end of the experiment. A value of -100 means all cells are dead at the end of the experiment.
# NCI-60 Human Tumor Cell Lines Screen was performed using the standard one-dose NCI protocol, which is described in more detail at https://dtp.cancer.gov/discovery_development/nci-60/default.htm.
# Compounds with GIPRCNT values below 10 were considered active. Activity score was based on GIPRCNT using the following formula: […]
# Score is 0 for GIPRCNT values of 100 or above, 50 for GIPRCNT values of 0, and 100 for GIPRCNT values of -100.
row,Compound,growth
1,COc1cc(-c2c(C#N)c(N)n3c(nc4ccccc43)c2C#N)cc(Br)c1OC,18.8%
2,C[C@]12CC[C@H]3[C@@H](CCC4=CC(=O)CC[C@@]43C)[C@@H]1CC[C@@H]2c1csc(N)n1,32.7%
3,C/C(=N\NC(N)=S)C(C)(C)O,6.43% (active)
4,O=C(Nc1cccc(C(F)(F)F)c1)C(Cl)Cl,98.1%
5,CC(=O)N(O)c1ccc(/C=C/c2ccccc2)cc1,19.7%
6,Cn1cnc([N+](=O)[O-])c1/C=C1\Oc2ccc(Cl)cc2C1=O,22.4%
7,CC1(C)CC(=O)c2c(nc3ccc(Cl)cc3c2-c2ccccc2)C1,91%
8,Fc1cc(-c2ncc(-c3cc(F)c(F)c(F)c3)c(NC3CCCCCC3)n2)cc(F)c1F,101%
9,COC(=O)c1cnc2c(c1)Oc1ccc(Cl)cc1-c1cc(C)nn1-2,42.6%
10,C[C@@H]1N=C(c2ccc(Br)cc2)Nc2nc3ccccn3c2C1=O,29.2%
11,O=NN(CC(=O)N/N=C/C=C\c1ccccc1)CC(=O)N/N=C/C=C/c1ccccc1,96.2%
12,COc1cc(Cn2c(-c3ccccc3)c(Cl)c3c2-c2oncc2CC3)cc(OC)c1,47.5%
13,O=C(Nc1ccc(Oc2ccc(Nc3nc4ccccc4s3)cc2)cc1)Nc1ccc(Cl)c(Cl)c1,16.8%
14,Cc1cc(C)c(/C=C2\C(=O)Nc3ccc(NC(=O)CCCCCCC(=O)NO)cc32)[nH]1,-77.2% (active)
15,CCCCn1c(=O)[nH]c(N)c(C(c2ccc(Cl)cc2)c2c(N)[nH]c(=O)n(CCCC)c2=O)c1=O,27.3%
16,C/C(=N\NC(=O)c1sc(=S)n(C)c1N)c1cc2ccccc2o1,59.1%
17,COc1ccc(-c2n/c(=C\c3c(O)[nH]c4ccccc34)cc3c2=Nc2ccccc2-3)cc1,-87.3% (active)
18,COC(=O)c1cnc2c(c1)Oc1ccccc1-c1ccnn1-2,92.1%
19,COc1ccccc1S(=O)(=O)Nc1ccc2c(c1)CN(C)C(=O)N2,49.7%
20,CCCc1ccnc(NS(=O)(=O)c2ccc(N)cc2)n1,66.1%

row,Compound,growth
1,C#Cc1ccc(-n2c(/C=C/c3cc(OC)c(OC)c(OC)c3)nc3ncccc3c2=O)cc1,54.2%
2,COc1ccc(C(=O)/C=C/c2cc(-c3ccc(OC)c(OC)c3)n[nH]2)cc1OC,-89.2% (active)
3,COc1cccc2c1C(=O)c1c(O)c3c(c(O)c1C2=O)C[C@@](O)(C(=O)COC(=O)c1cccnc1)C[C@@H]3OC1CC(N)C(O)C(C)O1 (stereo not given in full),6.26% (active)
4,Cc1ccc(-n2nnc3c(sc4ccccc43)c2=O)cc1,3.11% (active)
5,O=C(N/N=C/c1ccccc1O)c1ccccc1,14.9%
6,COc1ccc(-c2csc(NC(=O)CO[N+](=O)[O-])n2)cc1,102%
7,O=C(NNc1nc(N2CCCC2)nc(N2CCCC2)n1)c1ccccc1,109%
8,CCOC(=S)Sc1ccc([N+](=O)[O-])cc1[N+](=O)[O-],31%
9,COc1ccc(-c2cc(/C=C/C(=O)c3ccc(N)cc3)[nH]n2)cc1OC,17.4%
10,COc1ccc2oc(=O)cc(C(c3ccc[nH]3)c3ccc[nH]3)c2c1,-3.62% (active)
11,COc1cc(C2C=C(c3ccc(Cl)c(Cl)c3)N=C3SC(C)=CN32)cc(OC)c1OC (stereo not given),-25.8% (active)
12,COc1ccc(C(=O)c2sc3nc(-c4cccs4)ccc3c2N)cc1OC,43.3%
13,CCc1ccc(Nc2cc(C)nc3nc(C)nn23)cc1,-90.7% (active)
14,COc1ccccc1Cn1cc2c(c1-c1ccccc1)CCc1cnoc1-2,20.9%
15,CCCCCCCCCCCCCCCCCBr,105%
16,CC(C)c1ncc(CO)n1Cc1c(Cl)cccc1Cl,102%
17,COc1cc(-c2nc3ccc(C)cc3[nH]2)ccc1OCc1nnc(-c2ccc(CC(C)C)cc2)o1,97.1%
18,CCCCCCCCCCCCCCCCn1cc[n+](C)c1,-87.2% (active)
19,CCOC(=O)C(CCC1=NC(C)(C)CC(C)O1)C(=O)OCC (stereo not given),46%
20,Cc1ccc(NC(=O)/C=N/O)cc1C,98.1%
